Inconclusive results are not listed. Active and inactive are the calls of the source. Unless noted, the call rests on the fitted dose curve; in most records, active means well fitted curve in the direction sought with a large enough effect in the repeat runs; inconclusive means weak or mixed curves; inactive means no such curve, though single readings can be large; an effect the other way counts as inactive or inconclusive.
Tests used:
[1] = qHTS assay to identify small molecule agonists of the estrogen receptor alpha (ER-alpha) signaling pathway in the presence of an antagonist - cell viability counter screen (AID 1259386);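 further: cells exposed to compounds for 22 h at 37 °C before the viability read; nearly all actives have a fitted effect of over 30% in size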; further: potency means the concentration at half of the fitted maximal effect; on activity change, negative = cytotoxicity: series mostly up to about 92 µM
Method in brief: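 VM7Luc4E2 cells (endogenous full-length ER-alpha, 4×ERE-luciferase) were held 5 days in phenol red-free medium with 10% charcoal-stripped FBS, plated, then given 10.0nM ICI-182,780 and compounds at 15 concentrations for 22hr at 37C; viability read by CellTiter-Fluor fluorescence.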

[2] = molecular target: Progesterone receptor (Homo sapiens) (UniProt P06401); experiment: qHTS assay to identify small molecule agonists of the progesterone receptor (PR) signaling pathway (AID 1346784; calls by dose curve; further: nearly all actives have a fitted effect of over 30% in size)
Method in brief: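 Agonist mode, quantitative HTS format in a HEK 293T line expressing a UAS-controlled beta-lactamase reporter; 16 hr compound exposure at 37C in 2% charcoal-stripped FBS, then LiveBLAzer B/G FRET fluorescence.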

[3] = molecular target: Progesterone receptor (Homo sapiens) (UniProt P06401); experiment: qHTS assay to identify small molecule antagonists of the progesterone receptor (PR) signaling pathway (AID 1346795; active means well fitted inhibition curve with a large enough effect in the signal ratio in the repeat runs, not every such curve was filed as active; the % refers to the signal ratio)
Method in brief: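 HEK293T PR-UAS-bla reporter cells in charcoal-stripped serum (2%) received compound after a 6 hr settling period, followed by R5020 agonist at 1 nM final; 16 hr incubation preceded the FRET substrate step and fluorescence measurement.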

[4] = qHTS assay to identify small molecule antagonists of the progesterone receptor (PR) signaling pathway - cell viability counter screen (AID 1346798); further: series mostly up to about 92 µM; nearly all actives have a fitted effect of over 50% in size
Method in brief: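 Same-well multiplex: after 16 hr at 37C with compound and R5020 stimulation, HEK293T cells carrying a UAS-bla reporter received LiveBLAzer substrate (2 hr RT), then CellTiter-Glo (30 min RT) for luminescent viability.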

[5] = qHTS assay to identify small molecule agonists of the progesterone receptor (PR) signaling pathway - cell viability counter screen (AID 1346799; calls by dose curve; further: nearly all actives have a fitted effect of over 45% in size)
Method in brief: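 Counter screen for cytotoxicity: compound-treated PR-UAS-bla HEK293T cells (16 hr, 37C, 5% CO2) were assayed with CellTiter-Glo, luminescence measured after 30 min at room temperature.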

[6] = qHTS assay to identify small molecule antagonists of the TGF-beta/Smad signaling pathway - cell viability counter screen (AID 1346824); further: nearly all actives have a fitted effect of over 50% in size
Method in brief: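 SBE-bla HEK 293T cells, incubated overnight, then compound plus 0.25 ng/mL TGF-beta1 (stock added) for 5 hr at 37 C. Viability was read in the same wells by CellTiter-Glo luminescence after 30 min at room temperature.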

[7] = qHTS assay to identify small molecule agonists of the TGF-beta/Smad signaling pathway - cell viability counter screen (AID 1346829); further: top concentration of the series differs between compounds; nearly all actives have a fitted effect of over 45% in size
Method in brief: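 After overnight seating at 37 C and 5% CO2, reporter cells got compounds for 5 hr and FRET substrate for 2 hr; cell viability then came from CellTiter-Glo luminescence.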

[8] = qHTS assay to identify small molecule agonists of the TGF-beta/Smad signaling pathway (AID 1346859; active means well fitted activation curve with a large enough effect in the signal ratio in the repeat runs, not every such curve was filed as active; the % refers to the signal ratio; further: series mostly up to about 77 µM)
Method in brief: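 Smad-responsive beta-lactamase reporter cells (HEK 293T) received compounds from DMSO stocks after overnight attachment, were incubated 5 hr, then treated 2 hr with FRET substrate before dual-emission fluorescence measurement (405 nm excitation).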

[9] = molecular target: Thyrotropin-releasing hormone receptor (Homo sapiens) (UniProt P34981); experiment: qHTS assay to identify small molecule antagonists of the thyrotropin-releasing hormone receptor (TRHR) signaling pathway (AID 1346877; active means well fitted inhibition curve with a large enough effect in the repeat runs, not every such curve was filed as active; further: series mostly up to about 51 µM)
Method in brief: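 TRHR-expressing HEK293 cells were seeded, cultured 18 h at 37 °C, then loaded with calcium dye for 2 h. Compounds were pre-incubated 5 min at room temperature before 1 nM TRH (final) was added, and kinetic fluorescence was recorded for 3 min.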

[10] = Human pregnane X receptor (PXR) small molecule agonists, qHTS cell viability counter screen (AID 1346977); further: nearly all actives have a fitted effect of over 50% in size
Method in brief: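 Measures live-cell protease fluorescence (CellTiter-Fluor) in PXR-Luc HepG2 cells treated 24hr with compounds at 37C. Cells had 5hr to attach before pin transfer of DMSO solutions.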

[11] = Caspase-3/7 induction in HepG2 cells by small molecules, qHTS assay (AID 1346978); further: nearly all actives have a fitted effect of over 15% in size
Method in brief: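 Wild-type HepG2 cells, 2,000/well, settled 5 hr at 37 C and 5% CO2, then compound-treated for 17 hr; caspase-3/7 activity read by luminescent Caspase-Glo 3/7 after 30 min at room temperature.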

[12] = Caspase-3/7 induction in CHO-K1 cells by small molecules, qHTS cell viability counter screen (AID 1346979); further: nearly all actives have a fitted effect of over 35% in size; further: potency means the concentration at half of the fitted maximal effect
Method in brief: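 In the same wells as the caspase read, viability of compound-treated wild-type CHO-K1 cells was assessed using CellTiter-Fluor, added after 16hr at 37C and measured by fluorescence following 1hr further incubation.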

[13] = Caspase-3/7 induction in CHO-K1 cells by small molecules, qHTS assay (AID 1346980); further: nearly all actives have a fitted effect of over 15% in size
Method in brief: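 Wild-type CHO-K1 cells exposed to compounds for 17hr at 37 C, 5% CO2. Caspase-3/7 activity then measured by Caspase-Glo 3/7 luminescence after 30min at room temperature.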

[14] = Caspase-3/7 induction in HepG2 cells by small molecules, qHTS cell viability counter screen (AID 1346981); further: nearly all actives have a fitted effect of over 30% in size; further: potency means the concentration at half of the fitted maximal effect; on activity change, negative = cytotoxicity: series mostly up to about 92 µM
Method in brief: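 Wild-type HepG2 cells (2,000/well) were allowed to settle for 5 hr at 37 C, 5% CO2, then dosed with compounds in DMSO by pin transfer. After 16 hr at 37 C, CellTiter-Fluor was added and fluorescence read 1 hr later.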

[15] = molecular target: Nuclear receptor subfamily 1 group I member 2 (Homo sapiens) (UniProt O75469); experiment: Human pregnane X receptor (PXR) small molecule agonists, qHTS assay (AID 1346982); further: nearly all actives have a fitted effect of over 35% in size; further: potency means the concentration at half of the fitted maximal effect
Method in brief: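 PXR-Luc HepG2 cells (CYP3A4 promoter-driven luciferase) were seeded in medium with 5% charcoal-stripped FBS, left 5 hr at 37 C, then exposed to compounds in DMSO for 24 hr. Luminescence was read after ONE-Glo addition.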

[16] = molecular target: Cytochrome P450 2D6 (Homo sapiens) (UniProt P10635); experiment: Cytochrome P450 Family 2 Subfamily D Member 6 (CYP2D6) small molecule antagonists: luciferase reporter qHTS assay (AID 1671196); further: nearly all actives have a fitted effect of over 50% in size; further: potency means the concentration at half of the fitted maximal effect; on activity change, negative = inhibition: series mostly up to about 120 µM
Method in brief: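 CYP2D6 enzyme–substrate mix was held with compound for 10 min at room temperature, then NADPH regeneration solution was added and the reaction ran 1 h at room temperature. Luciferin product was detected by luminescence after 20 min with detection reagent.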

[17] = molecular target: Nuclear receptor subfamily 1 group I member 2 (Homo sapiens) (UniProt O75469); experiment: CYP3A4 induction through human pregnane X receptor (PXR) by small molecules, qHTS assay (AID 1346984); further: nearly all actives have a fitted effect of over 40% in size
Method in brief: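 DPX-2 cells (HepG2 co-transfected with PXR and CYP3A4 promoter-luciferase) treated with compounds 24 h at 37C; luciferin-IPA CYP3A4 substrate 3uM final added for 3 h, then One-Glo; luminescence read. qHTS format.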

[18] = molecular target: Nuclear receptor subfamily 1 group I member 2 (Homo sapiens) (UniProt O75469); experiment: Human pregnane X receptor (PXR) activation by small molecules, qHTS assay (AID 1346985); further: nearly all actives have a fitted effect of over 40% in size
Method in brief: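 DPX-2 cells (HepG2 co-transfected with a PXR response element and a CYP3A4-promoter luciferase construct) were seeded at 2,000 per well, rested 5 hr at 37C, then exposed to DMSO-dissolved compounds for 24 hr. Activation was read as luciferase luminescence.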

[19] = molecular target: Thyrotropin-releasing hormone receptor (Homo sapiens) (UniProt P34981); experiment: qHTS assay to identify small molecule agonists of the thyrotropin-releasing hormone receptor (TRHR) signaling pathway (AID 1346891; calls by dose curve; further: series mostly up to about 58 µM)
Method in brief: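 Agonist-mode calcium mobilisation screen: TRHR-transfected HEK293 cells cultured overnight (18 h), dye-loaded for 2 h at 37 °C, exposed to compounds, and monitored by fluorescence for 3 min.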
On the % scale 0 is the no-effect control and ±100 the full control effect.

Chain of Nuclear receptor subfamily 1 group I member 2 (Homo sapiens) (O75469 whole entry, looked up): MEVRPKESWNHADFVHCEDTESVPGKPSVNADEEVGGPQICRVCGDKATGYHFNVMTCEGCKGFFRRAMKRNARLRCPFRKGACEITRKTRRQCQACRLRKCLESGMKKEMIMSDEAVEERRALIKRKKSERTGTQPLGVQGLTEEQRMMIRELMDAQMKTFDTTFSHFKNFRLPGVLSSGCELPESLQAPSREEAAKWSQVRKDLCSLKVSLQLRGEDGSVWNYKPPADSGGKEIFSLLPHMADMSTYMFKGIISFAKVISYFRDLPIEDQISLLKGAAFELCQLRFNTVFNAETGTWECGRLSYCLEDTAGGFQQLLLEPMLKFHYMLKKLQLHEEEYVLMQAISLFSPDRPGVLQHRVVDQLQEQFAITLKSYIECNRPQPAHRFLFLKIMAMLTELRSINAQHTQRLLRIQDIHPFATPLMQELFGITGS
Chain of Cytochrome P450 2D6 (Homo sapiens) (P10635 whole entry, looked up): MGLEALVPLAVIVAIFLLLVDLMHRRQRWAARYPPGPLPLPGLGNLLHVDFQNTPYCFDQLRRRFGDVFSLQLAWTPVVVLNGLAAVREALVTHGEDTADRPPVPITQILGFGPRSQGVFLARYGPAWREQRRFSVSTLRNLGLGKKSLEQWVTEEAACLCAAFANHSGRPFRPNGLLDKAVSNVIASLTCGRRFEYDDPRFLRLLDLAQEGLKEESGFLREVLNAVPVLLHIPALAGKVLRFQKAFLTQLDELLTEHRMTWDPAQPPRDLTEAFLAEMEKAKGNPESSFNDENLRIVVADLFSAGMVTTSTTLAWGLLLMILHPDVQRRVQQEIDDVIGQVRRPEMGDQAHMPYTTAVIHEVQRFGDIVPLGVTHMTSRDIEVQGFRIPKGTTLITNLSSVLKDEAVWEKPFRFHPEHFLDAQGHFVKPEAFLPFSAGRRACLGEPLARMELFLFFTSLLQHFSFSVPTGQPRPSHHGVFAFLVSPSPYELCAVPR
Chain of Thyrotropin-releasing hormone receptor (Homo sapiens) (P34981 whole entry, looked up): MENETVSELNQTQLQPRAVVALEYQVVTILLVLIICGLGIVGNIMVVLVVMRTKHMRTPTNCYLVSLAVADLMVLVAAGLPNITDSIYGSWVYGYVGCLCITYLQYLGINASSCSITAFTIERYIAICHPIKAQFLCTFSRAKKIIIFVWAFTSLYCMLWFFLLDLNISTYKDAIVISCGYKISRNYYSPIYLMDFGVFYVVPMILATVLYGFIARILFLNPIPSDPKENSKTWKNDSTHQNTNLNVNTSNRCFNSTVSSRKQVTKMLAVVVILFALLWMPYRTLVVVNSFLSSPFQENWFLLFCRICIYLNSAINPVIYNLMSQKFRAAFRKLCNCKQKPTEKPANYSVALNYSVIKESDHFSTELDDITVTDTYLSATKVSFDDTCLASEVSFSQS
Chain of Progesterone receptor (Homo sapiens) (P06401 whole entry, looked up): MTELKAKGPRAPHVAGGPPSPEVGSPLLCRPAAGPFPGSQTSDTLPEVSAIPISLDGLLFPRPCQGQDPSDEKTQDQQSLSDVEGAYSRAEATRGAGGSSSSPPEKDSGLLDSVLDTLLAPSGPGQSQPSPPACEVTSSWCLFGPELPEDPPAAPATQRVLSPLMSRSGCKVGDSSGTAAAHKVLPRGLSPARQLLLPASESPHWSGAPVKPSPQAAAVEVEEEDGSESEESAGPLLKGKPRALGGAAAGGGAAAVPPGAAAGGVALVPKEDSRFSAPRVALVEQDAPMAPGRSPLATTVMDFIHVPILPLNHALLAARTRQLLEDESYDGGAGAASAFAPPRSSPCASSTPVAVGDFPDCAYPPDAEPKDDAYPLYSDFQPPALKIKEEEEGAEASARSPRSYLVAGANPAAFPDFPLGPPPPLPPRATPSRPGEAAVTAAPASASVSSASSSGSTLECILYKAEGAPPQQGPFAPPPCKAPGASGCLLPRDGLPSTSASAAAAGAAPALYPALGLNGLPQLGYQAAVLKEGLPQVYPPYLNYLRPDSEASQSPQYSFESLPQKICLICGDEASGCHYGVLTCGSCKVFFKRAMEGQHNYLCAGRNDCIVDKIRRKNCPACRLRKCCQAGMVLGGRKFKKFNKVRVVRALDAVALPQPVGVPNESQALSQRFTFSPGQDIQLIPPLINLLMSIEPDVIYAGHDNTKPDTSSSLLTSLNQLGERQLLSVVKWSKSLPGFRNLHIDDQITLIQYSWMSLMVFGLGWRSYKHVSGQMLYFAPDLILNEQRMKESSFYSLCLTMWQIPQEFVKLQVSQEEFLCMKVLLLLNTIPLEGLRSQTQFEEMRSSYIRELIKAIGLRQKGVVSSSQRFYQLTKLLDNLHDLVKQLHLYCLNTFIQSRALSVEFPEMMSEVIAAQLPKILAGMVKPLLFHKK

COc1ccc(NC(=O)CC(C)=O)cc1
inactive: Potency [1] | Potency [2] | Potency [3] | Potency [4] | Potency [5] | Potency [6] | Potency [7] | Potency [8] | Potency [9] | Potency [10] | Potency [11] | Potency [12] | Potency [13] | Potency [14] | Potency [15] | Potency [16]

O=C(O)c1cc(-c2ccc(F)cc2F)ccc1O
inactive: Potency [1] | Potency [2] | Potency [3] | Potency [4] | Potency [5] | Potency [6] | Potency [7] | Potency [10] | Potency [11] | Potency [12] | Potency [13] | Potency [14] | Potency [15] | Potency [17] | Potency [18] | Potency [16]

Cc1cccc(C)c1NC(=O)c1ccc(N)cc1
inactive: Potency [1] | Potency [2] | Potency [3] | Potency [4] | Potency [5] | Potency [6] | Potency [7] | Potency [8] | Potency [10] | Potency [11] | Potency [13] | Potency [14] | Potency [15] | Potency [16]

CC(C)(C)NSc1nc2ccccc2s1
inactive: Potency [1] | Potency [2] | Potency [3] | Potency [4] | Potency [5] | Potency [6] | Potency [7] | Potency [8] | Potency [11] | Potency [12] | Potency [13] | Potency [14]
active: Potency [15] 49.4 µM

O=C(Nc1ccc2c(O)c(N=Nc3ccc(N=Nc4ccc(S(=O)(=O)O)cc4)cc3)c(S(=O)(=O)O)cc2c1)c1ccccc1
active: Potency [1] 13.7 µM | Potency [12] 15.4 µM | Potency [14] 24.3 µM | Potency [16] 35.6 µM
inactive: Potency [2] | Potency [3] | Potency [4] | Potency [5] | Potency [7] | Potency [8] | Potency [9] | outcome [19] | Potency [11] | Potency [13] | Potency [15]

CC(C)Cn1cnc2c(N)nc3ccccc3c21
inactive: activity change, negative = cytotoxicity [1] -6.27% [at 19 µM] | activation [2] 1.05% [at 19 µM] | activity change, negative = inhibition [3] 5.77% [at 18.9 µM] | activity change, negative = cytotoxicity [4] 10.2% [at 18.9 µM] | activity change, negative = cytotoxicity [5] 13.4% [at 19 µM] | activity change, negative = cytotoxicity [7] 6.14% [at 15.8 µM] | activation [8] -1.86% [at 15.8 µM] | activity change, negative = cytotoxicity [10] -9.27% [at 19 µM] | caspase activation [11] -2.38% [at 19 µM] | activity change, negative = cytotoxicity [12] -8.58% [at 19 µM] | caspase-3/7 activation [13] 0.247% [at 19 µM] | activity change, negative = cytotoxicity [14] -2.64% [at 19 µM] | activation [15] 5.89% [at 19 µM] | Potency [17]

Clc1sc(Cl)c(Cl)c1Cl
inactive: Potency [1] | Potency [2] | Potency [3] | Potency [4] | Potency [5] | Potency [7] | Potency [8] | Potency [9] | outcome [19] | Potency [10] | Potency [11] | Potency [12] | Potency [13] | Potency [14] | Potency [15] | Potency [16]

OCC(F)(F)F
inactive: Potency [1] | Potency [2] | Potency [3] | Potency [4] | Potency [5] | Potency [7] | Potency [8] | Potency [9] | outcome [19] | Potency [10] | Potency [11] | Potency [12] | Potency [13] | Potency [14] | Potency [15] | Potency [16]

Source: PubChem BioAssay (Tox21)
